In PubChem BioAssay (Tox21) one finds Potency data, which are given here for 24 compounds.

The target in assay [1] is Cytochrome P450 2C19 (Homo sapiens) (UniProt P33261). Briefly: Cytochrome P450 Family 2 Subfamily C Member 19 (CYP2C19) small molecule antagonists: luciferase reporter qHTS assay (AID 1671197). Also: nearly all actives have a fitted effect of over 65% in size. Also: potency is read from the fitted curve at half-maximal effect. Summed up:
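Luminescent readout of CYP2C19 activity: luciferin product detected 20 min after adding detection reagent. Before that, compound and enzyme-substrate mix preincubated 10 min at room temperature; NADPH-regenerating system started a 1 h, 37C reaction. Ketoconazole as positive control.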
(In general: In a reporter assay the amount or activity of a reporter protein is the signal.)

Assay [2] deals with Cytochrome P450 2C9 (Homo sapiens) (UniProt P11712). Briefly: Cytochrome P450 Family 2 Subfamily C Member 9 (CYP2C9) small molecule antagonists: luciferase reporter qHTS assay (AID 1671198). Also: nearly all actives have a fitted effect of over 50% in size. Also: potency is read from the fitted curve at half-maximal effect. In short, it runs like this:
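CYP2C9 activity was measured with a P450-Glo proluciferin substrate. Enzyme–substrate mix was held with compound for 10 min at room temperature, then NADPH regeneration solution was added for 1 h at 37C. Luciferin product was read as luminescence.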

For assay [3], the target named is Cytochrome P450 1A2 (Homo sapiens) (UniProt P05177). Briefly: Cytochrome P450 Family 1 Subfamily A Member 2 (CYP1A2) small molecule antagonists: luciferase reporter qHTS assay (AID 1671199). Also: nearly all actives have a fitted effect of over 50% in size. Also: potency is read from the fitted curve at half-maximal effect. In short, it runs like this:
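Compounds were incubated with CYP1A2 and a luminogenic proluciferin substrate for 10 min at room temperature before the reaction was started with NADPH regeneration solution. After 1 h, detection reagent was added and light output, proportional to CYP activity, was recorded.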

Assay [4] deals with Voltage-gated inwardly rectifying potassium channel KCNH2 (Homo sapiens) (UniProt Q12809). Briefly: Human Ether-a-go-go-Related Gene (hERG) channel small molecule antagonists: fluorescence cell-based qHTS assay (AID 1671200).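 Also: hERG-expressing U2OS cells given a thallium stimulus after FluxOR II dye loading; series mostly up to about 77 µM; nearly all actives have a fitted effect of over 50% in size.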 In short, it runs like this:
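hERG-U2OS cells plated overnight at 37 C, loaded with FluxOR II dye 1 h at RT in dark; after 10 min, thallium stimulus added. Fluorescence (480/540 nm) read kinetically for 2 min at 1 s intervals.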
In general terms: The hERG channel carries a current that helps repolarise heart muscle cells.

The target in assay [5] is Cytochrome P450 3A4 (Homo sapiens) (UniProt P08684). In words: Cytochrome P450 Family 3 Subfamily A Member 4 (CYP3A4) small molecule antagonists: luciferase reporter qHTS assay (AID 1671201). Also: nearly all actives have a fitted effect of over 50% in size. Also: potency is read from the fitted curve at half-maximal effect. Summed up: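 P450-Glo CYP3A4 luminescent assay: compounds preincubated 10 min at room temperature with enzyme and proluciferin substrate, NADPH regeneration added, 1 h room-temperature reaction, stopped with luciferin detection reagent; luminescence read after 20 min. Ketoconazole positive control.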

Several values for one entry are separate records, joined by “and”; a condition that tells them apart may be missing. Equal values may be shown once. Results filed as inconclusive are left out. A structure can be active in one record and inactive in another. Activity calls are given as the source filed them. Calls follow the shape of the dose curve; as a rule, active = well fitted curve in the direction sought with a large enough effect in the repeat runs; inconclusive = weak or mixed curves; inactive = no such curve, though single readings can be large; an effect the other way counts as inactive or inconclusive.

Sequence of Cytochrome P450 2C19 (Homo sapiens) (P33261 whole entry, looked up): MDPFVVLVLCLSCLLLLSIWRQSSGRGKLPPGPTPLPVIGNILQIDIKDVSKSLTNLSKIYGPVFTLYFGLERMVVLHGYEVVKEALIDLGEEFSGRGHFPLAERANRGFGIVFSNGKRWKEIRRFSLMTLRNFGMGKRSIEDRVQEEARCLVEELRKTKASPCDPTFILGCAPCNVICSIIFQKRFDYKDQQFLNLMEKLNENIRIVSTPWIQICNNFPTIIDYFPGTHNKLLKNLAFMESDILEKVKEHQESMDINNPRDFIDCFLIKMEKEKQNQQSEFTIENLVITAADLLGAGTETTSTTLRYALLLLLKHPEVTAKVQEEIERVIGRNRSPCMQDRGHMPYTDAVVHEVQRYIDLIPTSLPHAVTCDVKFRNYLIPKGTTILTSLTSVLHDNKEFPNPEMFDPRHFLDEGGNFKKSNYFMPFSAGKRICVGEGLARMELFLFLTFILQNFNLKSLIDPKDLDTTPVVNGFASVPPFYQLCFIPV
Sequence of Cytochrome P450 3A4 (Homo sapiens) (P08684 whole entry, looked up): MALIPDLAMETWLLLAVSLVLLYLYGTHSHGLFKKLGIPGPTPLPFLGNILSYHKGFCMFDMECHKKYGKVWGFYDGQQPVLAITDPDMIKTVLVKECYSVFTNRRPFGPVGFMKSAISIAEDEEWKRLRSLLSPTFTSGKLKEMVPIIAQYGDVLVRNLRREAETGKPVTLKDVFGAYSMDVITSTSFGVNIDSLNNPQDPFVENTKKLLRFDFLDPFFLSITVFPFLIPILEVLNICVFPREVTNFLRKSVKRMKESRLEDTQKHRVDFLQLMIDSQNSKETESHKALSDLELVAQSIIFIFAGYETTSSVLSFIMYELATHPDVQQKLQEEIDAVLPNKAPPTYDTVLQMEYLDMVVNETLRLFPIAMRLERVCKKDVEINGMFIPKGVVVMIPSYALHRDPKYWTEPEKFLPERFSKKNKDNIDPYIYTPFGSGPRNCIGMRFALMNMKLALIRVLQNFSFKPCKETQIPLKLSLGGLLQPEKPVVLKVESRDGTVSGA
Sequence of Voltage-gated inwardly rectifying potassium channel KCNH2 (Homo sapiens) (Q12809 whole entry, looked up): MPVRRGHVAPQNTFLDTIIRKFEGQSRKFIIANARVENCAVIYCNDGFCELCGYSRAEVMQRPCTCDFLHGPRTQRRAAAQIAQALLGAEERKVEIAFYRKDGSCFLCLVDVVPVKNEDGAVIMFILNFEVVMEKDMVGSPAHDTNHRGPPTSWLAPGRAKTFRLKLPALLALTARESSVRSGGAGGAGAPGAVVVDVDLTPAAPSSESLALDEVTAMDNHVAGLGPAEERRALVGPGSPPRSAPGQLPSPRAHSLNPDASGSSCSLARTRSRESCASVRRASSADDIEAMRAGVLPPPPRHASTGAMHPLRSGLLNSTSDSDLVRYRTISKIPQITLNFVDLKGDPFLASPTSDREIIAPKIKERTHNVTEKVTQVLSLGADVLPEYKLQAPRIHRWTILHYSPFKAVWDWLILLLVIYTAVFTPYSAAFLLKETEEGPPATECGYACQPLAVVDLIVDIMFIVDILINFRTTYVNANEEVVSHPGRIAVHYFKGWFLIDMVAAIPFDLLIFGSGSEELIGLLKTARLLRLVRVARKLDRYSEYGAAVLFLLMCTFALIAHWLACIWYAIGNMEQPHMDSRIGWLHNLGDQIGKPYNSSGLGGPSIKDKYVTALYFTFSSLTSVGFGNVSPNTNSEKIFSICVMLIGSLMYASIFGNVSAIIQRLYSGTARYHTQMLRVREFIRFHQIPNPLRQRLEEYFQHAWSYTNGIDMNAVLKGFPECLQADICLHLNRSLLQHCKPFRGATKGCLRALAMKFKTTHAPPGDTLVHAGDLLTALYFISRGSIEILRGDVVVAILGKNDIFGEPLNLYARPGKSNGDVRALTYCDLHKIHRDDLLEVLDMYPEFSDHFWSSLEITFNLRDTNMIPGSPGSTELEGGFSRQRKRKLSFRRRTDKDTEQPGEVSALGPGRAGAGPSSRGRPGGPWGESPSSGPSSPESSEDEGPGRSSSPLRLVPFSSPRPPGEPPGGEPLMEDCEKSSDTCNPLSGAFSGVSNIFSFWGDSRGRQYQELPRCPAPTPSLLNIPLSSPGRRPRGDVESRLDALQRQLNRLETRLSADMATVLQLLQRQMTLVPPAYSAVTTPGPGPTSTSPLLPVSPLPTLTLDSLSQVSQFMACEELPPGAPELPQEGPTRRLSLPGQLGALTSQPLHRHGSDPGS
Sequence of Cytochrome P450 1A2 (Homo sapiens) (P05177 whole entry, looked up): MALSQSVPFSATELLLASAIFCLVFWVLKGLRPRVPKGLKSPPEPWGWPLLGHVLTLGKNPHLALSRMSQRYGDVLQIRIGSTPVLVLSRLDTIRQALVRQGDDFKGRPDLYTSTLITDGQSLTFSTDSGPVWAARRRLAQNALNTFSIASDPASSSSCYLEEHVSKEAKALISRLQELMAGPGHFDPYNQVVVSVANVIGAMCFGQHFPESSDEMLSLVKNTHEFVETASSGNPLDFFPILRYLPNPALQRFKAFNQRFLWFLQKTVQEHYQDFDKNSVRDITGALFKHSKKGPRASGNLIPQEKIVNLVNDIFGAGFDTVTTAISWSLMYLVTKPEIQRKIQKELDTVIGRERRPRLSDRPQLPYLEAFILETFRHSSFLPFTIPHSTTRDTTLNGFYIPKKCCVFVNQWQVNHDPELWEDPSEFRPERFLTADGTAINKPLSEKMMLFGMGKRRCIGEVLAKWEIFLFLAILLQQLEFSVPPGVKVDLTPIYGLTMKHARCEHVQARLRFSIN
Sequence of Cytochrome P450 2C9 (Homo sapiens) (P11712 whole entry, looked up): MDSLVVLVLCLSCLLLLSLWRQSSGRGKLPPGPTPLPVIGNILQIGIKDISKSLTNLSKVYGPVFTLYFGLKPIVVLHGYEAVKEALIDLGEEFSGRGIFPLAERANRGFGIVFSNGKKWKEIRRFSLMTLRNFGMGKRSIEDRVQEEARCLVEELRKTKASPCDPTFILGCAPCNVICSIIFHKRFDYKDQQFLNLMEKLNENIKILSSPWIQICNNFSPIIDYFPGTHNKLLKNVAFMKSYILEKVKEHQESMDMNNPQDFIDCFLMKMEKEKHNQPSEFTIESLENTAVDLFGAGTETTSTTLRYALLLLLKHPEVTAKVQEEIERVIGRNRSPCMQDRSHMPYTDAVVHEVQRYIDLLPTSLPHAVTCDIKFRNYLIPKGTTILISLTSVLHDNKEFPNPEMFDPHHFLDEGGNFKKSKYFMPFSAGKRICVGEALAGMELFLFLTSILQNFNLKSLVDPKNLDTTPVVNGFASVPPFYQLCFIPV

For the compound `CCCCCCCCC`, the Potency entry in assay [1], in assay [2], in assay [3] and in assay [4] was “inactive” in each case.

On to `C[C@@H]1O[C@@H](OC[C@H]2O[C@@H](Oc3c(-c4ccc(O)c(O)c4)oc4cc(O)cc(O)c4c3=O)[C@H](O)[C@@H](O)[C@@H]2O)[C@H](O)[C@H](O)[C@H]1O`, for which the Potency result in assay [1], in assay [2] and in assay [3] was “inactive” each time.

With `CCCCCCCCCCCCOCC1CO1` (stereo not given), the Potency in assay [1] is 60.4 µM (active); in assay [3], 63.4 µM (active). Moreover, the Potency entry in assay [2] is “inactive”.

`O=C(c1ccc(O)cc1)c1ccc(O)cc1O`: the Potency in assay [1] was 32.1 µM (active) and inactive; in assay [3], 28.6 µM (active) and 35.6 µM (active). Further, the Potency result in assay [2] and in assay [4] was “inactive” throughout.

For the compound `CCc1ccccc1O`, the Potency was 17.7 µM (active) and inactive in assay [1]; 35.4 µM (active) in assay [2]; 31.6 µM (active) in assay [3]. The Potency result in assay [4] is “inactive”.

With `O=C1CCCCC1`, the Potency in assay [1] was 74.6 µM (active) and inactive. Besides, the Potency entry in assay [2] and in assay [3] was “inactive” throughout.

With `CCCCNC(N)=O`, the Potency entry in assay [1], in assay [2], in assay [3] and in assay [4] was “inactive” in each case.

Take `CCCCCCCCCCC=CC1CC(=O)OC1=O` (stereo not given): the Potency was 45 µM (active) and inactive in assay [1]; 71.4 µM (active) and 39.9 µM (active) in assay [2]. Moreover, the Potency entry in assay [3], in assay [4] and in assay [5] was “inactive” throughout.

Regarding `CCCCOCCOCCOC(=O)CCCCC(=O)OCCOCCOCCCC`, the Potency was 22.5 µM (active) and 22.4 µM (active) in assay [1]; 11.3 µM (active) and 17.8 µM (active) in assay [2]; 20.1 µM (active) and 31.7 µM (active) in assay [5]. The Potency entry in assay [3] and in assay [4] was “inactive” each time.

For `O=C(O)c1cc(-c2ccccc2)nc2ccccc12`, the Potency in assay [1] was 50.9 µM (active) and inactive; in assay [2], 43.9 µM (active); in assay [3], 36.9 µM (active). Further, the Potency result in assay [4] and in assay [5] was “inactive” in each case.

As to `Cc1cc(O)c2c(c1)C(=O)c1cc(O)cc(O)c1C2=O`, the Potency entry was “inactive and 35.6 µM (active)” in assay [1]; 12.3 µM (active) and 11.2 µM (active) in assay [2]; 8.94 µM (active) in assay [3]; 27.6 µM (active) and 22.4 µM (active) in assay [5]. The Potency result in assay [4] was “inactive”.

Turning to `COC(=O)c1ccc(C(=O)OC)cc1`, the Potency in assay [1] is 18.1 µM (active) and inactive; in assay [2], 40.5 µM (active) and inactive; in assay [3] it was 25.5 µM (active) and 10 µM (active). Also, the Potency entry in assay [4] was “inactive”.

Regarding `CCCCCCCCCC(=O)O`, the Potency result in assay [1], in assay [3], in assay [4] and in assay [5] was “inactive” in each case. In addition, the Potency in assay [2] is 74.8 µM (active).

As for `Cc1cc(O)cc(C)c1Cl`, the Potency result in assay [1], in assay [2] and in assay [4] was “inactive” each time. The Potency in assay [3] was 25.2 µM (active) and 15.5 µM (active).

For `OC[C@@H](O)[C@@H](O)[C@H](O)[C@@H](O)CO`, the Potency result in assay [1], in assay [2], in assay [3], in assay [4] and in assay [5] was “inactive” each time.

Regarding `CC(C)Cc1ccccc1`, the Potency result in assay [1], in assay [2], in assay [3], in assay [4] and in assay [5] was “inactive” in each case.

For `CC(C)(C)C1CCC(O)CC1` (stereo not given), the Potency in assay [1] was 32.2 µM (active) and inactive; in assay [3], 72 µM (active) and inactive. For the same compound, the Potency entry in assay [2], in assay [4] and in assay [5] was “inactive” throughout.

Turning to `OCC#CCO`, the Potency in assay [1] was 57.2 µM (active) and inactive. The Potency result in assay [2], in assay [3] and in assay [4] was “inactive” in each case.

With `CC(C)(C)C(=O)C1C(=O)c2ccccc2C1=O`, the Potency in assay [1] is 35.3 µM (active) and inactive; in assay [2], 22.2 µM (active) and 25.2 µM (active); in assay [3] it was 31.4 µM (active); in assay [5] it was 28 µM (active).

As for `NC(=O)/N=N/C(N)=O`, the Potency in assay [1] is 3.18 µM (active) and 5.64 µM (active); in assay [2], 4 µM (active) and 3.99 µM (active); in assay [3], 17.9 µM (active) and 15.9 µM (active). The Potency result in assay [4] and in assay [5] was “inactive” in each case.

Consider `Clc1ccc(Cl)c(Cl)c1Cl`, for which the Potency in assay [1] was 49.7 µM (active); in assay [3], “inactive and 39.9 µM (active)”. For the same compound, the Potency entry in assay [2], in assay [4] and in assay [5] was “inactive” in each case.

For the compound `O=[N+]([O-])c1cc(N(CCO)CCO)ccc1NCCO`, the Potency is 22.4 µM (active) and 39.9 µM (active) in assay [1]; 35.5 µM (active) and 39.9 µM (active) in assay [2]; 35.5 µM (active) and 35.6 µM (active) in assay [3]; 35.5 µM (active) and 39.9 µM (active) in assay [5].

For the compound `CCCCC(CC)COC(=O)CCCCCCCC(=O)OCC(CC)CCCC` (stereo not given), the Potency in assay [1] was 7.96 µM (active) and inactive; in assay [2], 31.7 µM (active) and inactive; in assay [3], 35.6 µM (active) and inactive; in assay [5], 5.64 µM (active) and inactive. In addition, the Potency entry in assay [4] is “inactive”.

As to `CC(=O)CCc1ccccc1`, the Potency in assay [1] is 81 µM (active) and inactive. In addition, the Potency result in assay [2], in assay [3], in assay [4] and in assay [5] was “inactive” in each case.
